Assay results published in PubChem BioAssay (EPA / NIEHS).
Inconclusive results are not listed. The source made the active and inactive calls. The calls were made as follows: active = hit-call score of the fitted dose curve at least 0.9, where 1 is the maximum; inconclusive = response in the unintended direction; inactive = score below 0.9.

molecular target: human Protein Phosphatase, Mg2+/Mn2+ Dependent 1A (PPM1A), PPM1A (gene 5494) (UniProt P35813); assay: NVS_ENZ_hPPM1A: NovaScreen (NVS) Enzymatic Assay for human Protein Phosphatase, Mg2+/Mn2+ Dependent 1A (PPM1A) (AID 2283198)
How it was run: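 Cell-free recombinant PPM1A phosphatase assay with fluorescent substrate, read 1 h after dosing by electrophoretic mobility shift. Chemicals screened in duplicate at 25 uM, then in concentration-response up to 50 uM; loss of activity versus DMSO.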

outcome, inactive:
CCCCCCCCCC(=O)O
CC(C)(O)c1ccc(CNC(=O)c2cccnc2Oc2ccc3nonc3c2)cc1
CCCCCCCCN(C)CCCCCCCC

molecular target: Serine/threonine-protein phosphatase PP1-alpha catalytic subunit (Homo sapiens) (UniProt P62136); assay: NVS_ENZ_hPPP1CA: NovaScreen (NVS) Enzymatic Assay for human Protein Phosphatase 1 Aatalytic subunit Alpha (PPP1CA) (AID 2283200)
How it was run: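 Recombinant enzyme activity read by fluorescence with electrophoretic mobility shift separating substrate from product, 1.33 h after dosing; loss of signal vs DMSO baseline. Primary screen in duplicate at 25 uM; actives retested in concentration-response up to 50 uM.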

outcome, inactive:
c1ccc2ccccc2c1
Cc1c2ccccc2c(C)c2c1ccc1ccccc12
CC[C@H](NC(=O)c1cc(F)ccc1NS(=O)(=O)c1cccc2cccnc12)c1ccccc1

AC50, active:
CCN(Cc1cccc(S(=O)(=O)O)c1)c1ccc(C(=C2C=CC(=[N+](CC)Cc3cccc(S(=O)(=O)O)c3)C=C2)c2ccccc2S(=O)(=O)[O-])cc1 5.82 µM
CCOC(=O)O[C@H](C)OC(=O)c1ccc2c(c1)cc(C(=O)NC1CCN(C(C)C)CC1)n2Cc1cc(-c2ccc(Cl)s2)on1 18.6 µM

molecular target: human Protein Tyrosine Phosphatase Non-receptor Type 1 (PTPN1), PTPN1 (gene 5770) (UniProt P18031); assay: NVS_ENZ_hPTPN1: NovaScreen (NVS) Enzymatic Assay for human Protein Tyrosine Phosphatase Non-receptor Type 1 (PTPN1) (AID 2283201)
How it was run: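 Cell-free fluorogenic-substrate activity assay on recombinant enzyme, read 1.33 h after dosing by fluorescence and electrophoretic mobility shift; loss of signal vs DMSO baseline. Primary screen in duplicate at 25 uM, hits then run in concentration-response up to 50 uM.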

Sequence of human Protein Tyrosine Phosphatase Non-receptor Type 1 (PTPN1), PTPN1 (gene 5770) (P18031 whole entry, looked up): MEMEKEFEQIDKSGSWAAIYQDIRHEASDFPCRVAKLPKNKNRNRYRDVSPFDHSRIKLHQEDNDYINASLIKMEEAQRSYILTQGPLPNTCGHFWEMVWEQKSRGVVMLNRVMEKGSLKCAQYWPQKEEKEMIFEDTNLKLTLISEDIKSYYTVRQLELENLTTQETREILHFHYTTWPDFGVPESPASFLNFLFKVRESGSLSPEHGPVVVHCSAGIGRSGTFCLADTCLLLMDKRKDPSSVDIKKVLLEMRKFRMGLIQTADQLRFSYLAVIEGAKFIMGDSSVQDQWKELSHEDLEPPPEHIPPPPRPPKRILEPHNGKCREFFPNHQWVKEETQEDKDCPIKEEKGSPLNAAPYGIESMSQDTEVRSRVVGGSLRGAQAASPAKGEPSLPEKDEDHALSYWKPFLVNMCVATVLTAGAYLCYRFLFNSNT

outcome, inactive:
CC[C@@H]1C[C@H](N(Cc2cc(C(F)(F)F)cc(C(F)(F)F)c2)C(C)=O)c2cc(C(F)(F)F)ccc2N1C(=O)OC(C)C
CC(C)(C)c1csc(-c2cc3cc(OCc4ccccc4CC(=O)O)ccc3o2)n1
CN1C(=O)N(c2ccccc2Br)Cc2cnc(Nc3ccc4c(c3)OCC(CO)O4)nc21 (stereo unspecified)
c1ccc(C[n+]2cccc3ccccc32)cc1

molecular target: Tyrosine-protein phosphatase non-receptor type 11 (Homo sapiens) (UniProt Q06124); assay: NVS_ENZ_hPTPN11: NovaScreen (NVS) Enzymatic Assay for human Protein Tyrosine Phosphatase Non-receptor Type 11 (PTPN11) (AID 2283202)
How it was run: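 Recombinant human PTPN11 activity on a fluorescent substrate, with substrate/product separated by electrophoretic mobility shift; read 0.5 h after dosing, loss of signal vs DMSO. Duplicate 25 uM screen, then concentration-response up to 50 uM.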

outcome, inactive:
O=C1CCC(C2CCCCC2)CC1
CC(C)(C)c1csc(-c2cc3cc(OCc4ccccc4CC(=O)O)ccc3o2)n1
c1ccc2ccccc2c1
CC/C(=C(/CC)c1ccc(O)cc1)c1ccc(O)cc1
O=C1c2ccccc2C(=O)N1CCc1noc(-c2ccc(CN3CCCCCC3)s2)n1

molecular target: Tyrosine-protein phosphatase non-receptor type 14 (Homo sapiens) (UniProt Q15678); assay: NVS_ENZ_hPTPN14: NovaScreen (NVS) Enzymatic Assay for human Protein Tyrosine Phosphatase Non-receptor Type 14 (PTPN14) (AID 2283206)
How it was run: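 Cell-free recombinant human PTPN14 with fluorescent substrate, read 0.5 h after dosing by fluorescence and electrophoretic mobility shift separating substrate from product. Primary screen at 25 uM in duplicate; hits run to 50 uM maximum; loss of signal versus DMSO.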

AC50, active:
CCN(Cc1cccc(S(=O)(=O)O)c1)c1ccc(C(=C2C=CC(=[N+](CC)Cc3cccc(S(=O)(=O)O)c3)C=C2)c2ccccc2S(=O)(=O)[O-])cc1 11.9 µM

outcome, inactive:
CN1C(=O)N(c2ccccc2Br)Cc2cnc(Nc3ccc4c(c3)OCC(CO)O4)nc21 (stereo unspecified)
Oc1ccc2ccccc2c1
COc1cc(C(=O)NC2CCN(C)CC2)ccc1Nc1ncc2c(n1)N(C1CCCC1)CC(F)(F)C(=O)N2C
CC/C(=C(/CC)c1ccc(O)cc1)c1ccc(O)cc1

molecular target: human Protein Tyrosine Phosphatase Receptor Type B (PTPRB), PTPRB (gene 5787) (UniProt P23467); assay: NVS_ENZ_hPTPRB: NovaScreen (NVS) Enzymatic Assay for human Protein Tyrosine Phosphatase Receptor Type B (PTPRB) (AID 2283211)
How it was run: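 Recombinant human PTPRB with a fluorescent substrate, product separated by electrophoretic mobility shift; read 1 h after dosing. Primary screen in duplicate at 25 uM; actives then retested in concentration series; loss of signal versus DMSO.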

Sequence of human Protein Tyrosine Phosphatase Receptor Type B (PTPRB), PTPRB (gene 5787) (P23467 whole entry, looked up): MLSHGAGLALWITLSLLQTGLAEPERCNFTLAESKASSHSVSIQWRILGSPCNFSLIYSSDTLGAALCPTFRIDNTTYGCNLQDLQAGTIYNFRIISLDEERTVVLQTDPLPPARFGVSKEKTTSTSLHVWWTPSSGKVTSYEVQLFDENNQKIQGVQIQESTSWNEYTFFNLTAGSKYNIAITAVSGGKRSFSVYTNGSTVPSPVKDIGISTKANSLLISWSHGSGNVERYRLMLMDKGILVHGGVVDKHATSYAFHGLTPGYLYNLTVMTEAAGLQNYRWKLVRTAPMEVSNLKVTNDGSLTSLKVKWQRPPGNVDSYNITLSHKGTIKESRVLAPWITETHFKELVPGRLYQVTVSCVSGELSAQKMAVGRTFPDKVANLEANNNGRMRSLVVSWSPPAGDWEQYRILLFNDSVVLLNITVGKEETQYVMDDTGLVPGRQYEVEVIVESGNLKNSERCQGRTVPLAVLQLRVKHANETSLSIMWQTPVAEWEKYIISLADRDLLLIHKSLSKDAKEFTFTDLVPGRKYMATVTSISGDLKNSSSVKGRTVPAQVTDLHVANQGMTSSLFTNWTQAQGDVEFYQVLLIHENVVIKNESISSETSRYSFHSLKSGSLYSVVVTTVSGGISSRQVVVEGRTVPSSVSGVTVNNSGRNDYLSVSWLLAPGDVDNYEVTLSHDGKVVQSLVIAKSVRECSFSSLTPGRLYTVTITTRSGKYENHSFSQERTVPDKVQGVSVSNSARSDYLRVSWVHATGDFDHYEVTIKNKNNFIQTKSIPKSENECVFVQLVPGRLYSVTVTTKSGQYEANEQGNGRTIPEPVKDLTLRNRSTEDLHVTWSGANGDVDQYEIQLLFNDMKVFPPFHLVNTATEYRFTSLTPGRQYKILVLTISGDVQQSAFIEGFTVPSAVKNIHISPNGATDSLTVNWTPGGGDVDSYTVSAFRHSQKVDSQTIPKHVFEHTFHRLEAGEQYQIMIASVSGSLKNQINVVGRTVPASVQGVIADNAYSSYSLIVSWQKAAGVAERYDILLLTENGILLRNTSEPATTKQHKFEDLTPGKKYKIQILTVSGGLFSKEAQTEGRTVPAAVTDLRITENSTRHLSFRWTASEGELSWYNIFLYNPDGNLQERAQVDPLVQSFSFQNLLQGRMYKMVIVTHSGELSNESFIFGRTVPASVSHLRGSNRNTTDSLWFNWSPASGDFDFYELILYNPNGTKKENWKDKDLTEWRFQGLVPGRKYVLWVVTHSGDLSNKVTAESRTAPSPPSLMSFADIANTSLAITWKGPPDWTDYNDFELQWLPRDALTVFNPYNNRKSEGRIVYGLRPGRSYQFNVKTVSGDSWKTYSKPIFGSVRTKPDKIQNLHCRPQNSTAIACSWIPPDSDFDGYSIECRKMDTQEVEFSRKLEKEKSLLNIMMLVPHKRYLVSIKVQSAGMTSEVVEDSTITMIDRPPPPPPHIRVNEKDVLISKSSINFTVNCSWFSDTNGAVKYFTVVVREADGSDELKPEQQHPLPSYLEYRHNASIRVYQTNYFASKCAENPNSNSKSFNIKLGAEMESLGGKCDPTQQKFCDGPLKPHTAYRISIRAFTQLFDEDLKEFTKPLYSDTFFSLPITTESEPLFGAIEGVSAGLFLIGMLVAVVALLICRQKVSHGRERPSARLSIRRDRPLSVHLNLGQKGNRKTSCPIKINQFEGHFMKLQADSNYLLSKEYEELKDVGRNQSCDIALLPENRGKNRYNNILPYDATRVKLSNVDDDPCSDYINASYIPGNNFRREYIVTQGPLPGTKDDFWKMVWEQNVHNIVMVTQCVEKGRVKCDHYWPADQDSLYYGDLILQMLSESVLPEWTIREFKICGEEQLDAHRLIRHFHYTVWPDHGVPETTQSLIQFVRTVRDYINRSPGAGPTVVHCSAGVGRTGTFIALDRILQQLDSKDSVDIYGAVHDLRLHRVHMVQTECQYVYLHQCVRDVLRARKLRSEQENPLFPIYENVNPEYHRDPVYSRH

outcome, inactive:
Clc1cc(Cl)c2c(c1)N=C1CCCCCN1C2
CCCCCCCCCC(=O)O
CC/C(=C(/CC)c1ccc(O)cc1)c1ccc(O)cc1

molecular target: human Rho Associated Coiled-coil Containing Protein Kinase 1 (ROCK1), ROCK1 (gene 6093) (UniProt Q13464); assay: NVS_ENZ_hROCK1: NovaScreen (NVS) Enzymatic Assay for human Rho Associated Coiled-coil Containing Protein Kinase 1 (ROCK1) (AID 2283214)
How it was run: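 Cell-free recombinant human ROCK1 activity assay; fluorescent substrate and product separated by electrophoretic mobility shift, read 1 h after dosing. Screened in duplicate at 25 uM; loss of signal versus DMSO baseline scored as inhibition.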

Sequence of human Rho Associated Coiled-coil Containing Protein Kinase 1 (ROCK1), ROCK1 (gene 6093) (Q13464 whole entry, looked up): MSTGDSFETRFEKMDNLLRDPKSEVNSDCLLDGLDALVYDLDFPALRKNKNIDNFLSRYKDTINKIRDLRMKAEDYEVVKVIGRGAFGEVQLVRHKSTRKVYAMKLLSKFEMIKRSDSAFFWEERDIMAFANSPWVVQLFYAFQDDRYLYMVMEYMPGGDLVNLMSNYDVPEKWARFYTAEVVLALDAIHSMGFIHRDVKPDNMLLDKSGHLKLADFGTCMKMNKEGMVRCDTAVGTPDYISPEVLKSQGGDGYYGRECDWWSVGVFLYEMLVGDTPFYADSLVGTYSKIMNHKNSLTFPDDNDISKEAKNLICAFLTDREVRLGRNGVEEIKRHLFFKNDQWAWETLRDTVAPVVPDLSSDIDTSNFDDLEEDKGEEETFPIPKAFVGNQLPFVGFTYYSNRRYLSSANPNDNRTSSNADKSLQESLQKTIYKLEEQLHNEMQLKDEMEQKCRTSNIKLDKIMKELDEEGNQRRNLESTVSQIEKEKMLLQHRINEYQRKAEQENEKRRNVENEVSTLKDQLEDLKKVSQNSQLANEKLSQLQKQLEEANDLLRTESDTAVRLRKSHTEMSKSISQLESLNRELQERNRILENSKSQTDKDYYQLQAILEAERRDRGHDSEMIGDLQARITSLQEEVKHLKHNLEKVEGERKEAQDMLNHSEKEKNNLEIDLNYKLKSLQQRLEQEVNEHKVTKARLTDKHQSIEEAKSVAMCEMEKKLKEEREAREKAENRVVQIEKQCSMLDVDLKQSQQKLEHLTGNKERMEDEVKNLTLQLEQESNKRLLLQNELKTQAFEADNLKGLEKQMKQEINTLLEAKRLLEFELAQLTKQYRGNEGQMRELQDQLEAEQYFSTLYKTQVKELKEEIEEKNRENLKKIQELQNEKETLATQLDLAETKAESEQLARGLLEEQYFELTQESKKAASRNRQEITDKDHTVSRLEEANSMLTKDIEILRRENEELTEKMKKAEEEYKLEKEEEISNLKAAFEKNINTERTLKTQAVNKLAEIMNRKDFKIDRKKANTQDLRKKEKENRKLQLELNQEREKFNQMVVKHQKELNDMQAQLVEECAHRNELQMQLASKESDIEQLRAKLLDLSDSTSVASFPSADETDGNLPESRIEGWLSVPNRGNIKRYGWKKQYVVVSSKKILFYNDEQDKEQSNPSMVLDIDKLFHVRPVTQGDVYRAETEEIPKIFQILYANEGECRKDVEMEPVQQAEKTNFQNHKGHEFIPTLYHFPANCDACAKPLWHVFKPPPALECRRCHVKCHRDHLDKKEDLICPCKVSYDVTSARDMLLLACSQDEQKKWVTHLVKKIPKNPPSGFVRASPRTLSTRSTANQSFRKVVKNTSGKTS

outcome, inactive:
CC(C)(c1cc(Br)c(O)c(Br)c1)c1cc(Br)c(O)c(Br)c1
COc1cc(C(=O)NC2CCN(C)CC2)ccc1Nc1ncc2c(n1)N(C1CCCC1)CC(F)(F)C(=O)N2C
OCCO

molecular target: human Sirtuin 2 (SIRT2), SIRT2 (gene 22933) (UniProt Q8IXJ6); assay: NVS_ENZ_hSIRT2: NovaScreen (NVS) Enzymatic Assay for human Sirtuin 2 (SIRT2) (AID 2283217)
How it was run: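 Cell-free recombinant human SIRT2, fluorescent substrate with product separated by electrophoretic mobility shift, 1 hr. Screened in duplicate at 25 uM; hits rerun singly in concentration-response up to 50 uM, relative to DMSO.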

outcome, inactive:
CC(C)(C)c1csc(-c2cc3cc(OCc4ccccc4CC(=O)O)ccc3o2)n1
O=C(O)Cn1c(=O)n(Cc2ccc(Br)cc2F)c(=O)c2ccc(Cl)cc21
CCCCCCCCN(C)CCCCCCCC
COc1cc(C(=O)NC2CCN(C)CC2)ccc1Nc1ncc2c(n1)N(C1CCCC1)CC(F)(F)C(=O)N2C
NC(=O)c1nc(-c2cccc(-c3cc(F)ccc3OCC(F)(F)C(F)(F)F)c2)n[nH]1
O=C1c2ccccc2C(=O)N1CCc1noc(-c2ccc(CN3CCCCCC3)s2)n1

AC50, active:
CC(=O)N1CCN(c2ccc(OC[C@H]3CO[C@](Cn4ccnc4)(c4ccc(Cl)cc4Cl)O3)cc2)CC1 6.46 µM

molecular target: human Sirtuin 1 (SIRT1), SIRT1 (gene 23411) (UniProt Q96EB6); assay: NVS_ENZ_hSIRT1: NovaScreen (NVS) Enzymatic Assay for human Sirtuin 1 (SIRT1) (AID 2283219)
How it was run: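 Cell-free recombinant SIRT1 with a fluorescent substrate; substrate and product separated by electrophoretic mobility shift and read by fluorescence intensity, 1 h after dosing. Primary screen at 25 uM in duplicate; hits re-run in concentration-response up to 50 uM, relative to DMSO.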

Sequence of human Sirtuin 1 (SIRT1), SIRT1 (gene 23411) (Q96EB6 whole entry, looked up): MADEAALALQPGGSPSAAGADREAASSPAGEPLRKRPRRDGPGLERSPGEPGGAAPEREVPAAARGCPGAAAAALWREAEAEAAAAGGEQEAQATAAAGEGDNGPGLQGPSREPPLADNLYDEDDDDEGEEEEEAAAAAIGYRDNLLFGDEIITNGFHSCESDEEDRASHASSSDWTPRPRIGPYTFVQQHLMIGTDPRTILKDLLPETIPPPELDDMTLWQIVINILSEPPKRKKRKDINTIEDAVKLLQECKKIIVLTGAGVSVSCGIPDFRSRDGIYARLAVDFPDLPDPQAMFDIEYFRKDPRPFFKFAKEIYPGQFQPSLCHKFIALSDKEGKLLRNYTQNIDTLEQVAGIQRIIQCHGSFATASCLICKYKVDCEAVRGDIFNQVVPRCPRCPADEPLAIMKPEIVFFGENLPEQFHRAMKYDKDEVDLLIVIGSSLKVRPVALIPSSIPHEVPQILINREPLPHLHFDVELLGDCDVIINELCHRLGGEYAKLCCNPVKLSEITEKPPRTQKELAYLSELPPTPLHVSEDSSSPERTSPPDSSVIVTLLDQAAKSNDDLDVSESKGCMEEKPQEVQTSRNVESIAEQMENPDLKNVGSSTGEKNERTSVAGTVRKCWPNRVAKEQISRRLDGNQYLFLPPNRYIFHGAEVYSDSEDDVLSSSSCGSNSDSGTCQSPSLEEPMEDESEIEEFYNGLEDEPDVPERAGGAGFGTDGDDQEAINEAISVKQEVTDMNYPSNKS

outcome, inactive:
COc1ccc2cc(S(=O)(=O)N[C@H](CC(=O)N[C@H](Cc3ccc(CN4[C@H](C)CCC[C@@H]4C)cc3)C(=O)N(C)C(C)C)c3ccc4c(c3)OCO4)ccc2c1
CCCCCCCCCC(=O)O
CN1C(=O)N(c2ccccc2Br)Cc2cnc(Nc3ccc4c(c3)OCC(CO)O4)nc21 (stereo unspecified)
Oc1ccc2ccccc2c1
O=c1c(-c2ccc(O)cc2)coc2cc(O)cc(O)c12
CC(=O)N1CCN(c2ccc(OC[C@H]3CO[C@](Cn4ccnc4)(c4ccc(Cl)cc4Cl)O3)cc2)CC1

molecular target: human Sirtuin 3 (SIRT3), SIRT3 (gene 23410) (UniProt Q9NTG7); assay: NVS_ENZ_hSIRT3: NovaScreen (NVS) Enzymatic Assay for human Sirtuin 3 (SIRT3) (AID 2283222)
How it was run: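 Cell-free enzyme assay with recombinant protein and fluorescent substrate, product separated by electrophoretic mobility shift; read 1 hour after dosing. Screened in duplicate at 25 uM, then singleton concentration-response up to 50 uM; loss of signal versus DMSO.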

Sequence of human Sirtuin 3 (SIRT3), SIRT3 (gene 23410) (Q9NTG7 whole entry, looked up): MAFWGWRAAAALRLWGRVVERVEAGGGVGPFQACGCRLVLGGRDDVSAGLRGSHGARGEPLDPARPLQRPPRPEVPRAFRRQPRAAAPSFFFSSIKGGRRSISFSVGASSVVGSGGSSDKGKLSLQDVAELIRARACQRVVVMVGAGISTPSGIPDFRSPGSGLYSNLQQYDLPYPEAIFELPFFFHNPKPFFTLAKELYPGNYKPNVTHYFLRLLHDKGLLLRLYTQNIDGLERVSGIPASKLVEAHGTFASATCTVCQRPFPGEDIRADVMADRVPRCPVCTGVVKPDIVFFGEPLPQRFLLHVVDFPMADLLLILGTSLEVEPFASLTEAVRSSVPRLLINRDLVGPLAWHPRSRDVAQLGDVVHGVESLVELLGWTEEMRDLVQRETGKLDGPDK

outcome, inactive:
O=C(Nc1ccc(Cl)cc1)Nc1ccc(Cl)c(Cl)c1
Cc1oc2c(NC(=O)c3c(Cl)cccc3Cl)cccc2c1C(C)(C)O
NC(=O)c1nc(-c2cccc(-c3cc(F)ccc3OCC(F)(F)C(F)(F)F)c2)n[nH]1
Cc1occc1C(=O)Nc1ccc(C(=O)N2CCC(F)(F)/C(=C\C(=O)N3CCC(N4CCCCC4)CC3)c3ccccc32)cc1
O=C1c2ccccc2C(=O)N1CCc1noc(-c2ccc(CN3CCCCCC3)s2)n1
O=C1O[C@H]([C@@H](O)CO)C(O)=C1O

AC50, active:
CCN(CC)C(=O)c1cc(S(=O)(=O)Cc2ccccc2)c(N2CCC(c3ccccc3)CC2)cc1N(CC)CCN(C)C 4.57 µM

molecular target: human SRC Proto-Oncogene, Non-receptor Tyrosine Kinase (SRC), SRC (gene 6714) (UniProt P12931); assay: NVS_ENZ_hSRC: NovaScreen (NVS) Enzymatic Assay for human SRC Proto-Oncogene, Non-receptor Tyrosine Kinase (SRC) (AID 2283223)
How it was run: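 Cell-free kinase activity assay with fluorescent substrate, product separated by electrophoretic mobility shift, read 1 h after dosing. Duplicate single point at 25 uM, then concentration-response up to 50 uM; loss of signal versus DMSO.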

outcome, inactive:
c1ccc2ccccc2c1
Cc1cccc2ccccc12

AC50, active:
CN1C(=O)N(c2ccccc2Br)Cc2cnc(Nc3ccc4c(c3)OCC(CO)O4)nc21 (stereo unspecified) 0.00229 µM
